Here are results for 29 molecules from PubChem BioAssay (NCI).

Test in all cases: NCI-60 one-dose screen, 48 h (100 = growth as untreated, 0 = no growth, -100 = all killed)
Experiment [1] relates to DU-145 prostate. To be noted: 10 µM unless noted.
In experiment [2] the test system is K-562 leukemia. The following applies: 10 µM unless noted.
Experiment [3] has as its system MALME-3M melanoma. To be noted: 10 µM unless noted.
The subject of experiment [4] is MDA-MB-231 breast. To be noted: 10 µM unless noted.
The test system of experiment [5] is RXF 393 renal. The following applies: 10 µM unless noted.
Experiment [6] relates to SF-268 CNS. To be noted: 10 µM unless noted.
For experiment [7], the system named is SF-295 CNS. To be noted: 10 µM unless noted.
In experiment [8] the test system is SF-539 CNS. The following applies: 10 µM unless noted.
In experiment [9] the test system is M14 melanoma. To be noted: 10 µM unless noted.
Experiment [10] has as its system UACC-257 melanoma. To be noted: 10 µM.

Compounds without any hit were thinned out: in the full panel of roughly 83,000, 20% have a hit.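 How to read the values: 0–100, growth inhibition (40 = 60% inhibited); 0, no net growth; -100 to 0, cell death (-40 = 40% of starting cells died; -100 = all dead).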 Unmarked numbers belong to inactive results. Active and inactive are the calls of the source. The calls were made as follows: active = growth percent below 10; inactive = the rest.

As to `O=S(=O)(NCCCNc1cc(-c2cn(-c3ccccc3)nc2-c2cccc(O)c2)ccn1)c1cccc(F)c1`, the growth in [1] is 59.4%; in experiment [2], 1.85% (active); in [3] it was 37.9%; in experiment [4], 7.26% (active); in [5], 40.1%; in experiment [6], 60.7%. Also, the results for the growth in experiment [7], in experiment [8] and in experiment [9] were 9.83% (active), 45.1% and 42.3%, respectively.
For the molecule `CCOC(=O)c1cc(/C(=N\O)c2cc(OC)c(OC)c(OC)c2)n2c(C)cccc12`, the growth was 50.1% in experiment [1]; 16.8% in [2]; 44.8% in experiment [3]; 48.7% in experiment [4]; 34.5% in experiment [5]; 43% in experiment [6]. Further, the growth in experiment [7] is 11.3%; in experiment [8], 15.2%; in [9], 20.8%.
With `O=S(=O)(NCCCNc1cc(-c2cn(-c3ccccc3)nc2-c2cccc(O)c2)ccn1)c1cccc2ccccc12`, the growth in [1] was 49.7%; in experiment [2] it was 1.39% (active); in experiment [3], -1.89% (active); in [4], 4.29% (active); in experiment [5] it was 32.1%; in [6], 39.9%. Moreover, the figures for the growth in [7], in experiment [8] and in [9] were -19.9% (active), 33.3% and 28.2%, respectively.
Regarding `Nc1cc2c(cc1N)-c1cc(N)c(N)cc1C2`, the growth in experiment [1] is 118%; in experiment [2] it was 107%; in [3], 102%; in experiment [4], 83.8%; in experiment [5] it was 107%; in experiment [6], 91.4%. Moreover, the growth in experiment [7] was 113%; in experiment [8], 103%; in experiment [9] it was 101%.
Turning to `O=C(C[N+](=O)[O-])c1ccc(Cl)cc1`, the growth was 111% in [1]; 103% in experiment [2]; 114% in [3]; 110% in experiment [4]; 115% in experiment [5]; 108% in [6]. Further, the growth in experiment [7] was 111%; in experiment [8], 104%; in experiment [9], 101%.
`CCO/C=N/NC(=O)c1ccncc1`: the growth is 105% in [1]; 108% in experiment [2]; 106% in experiment [3]; 109% in experiment [4]; 109% in experiment [5]; 101% in experiment [6]. In addition, the growth in [7] is 116%; in experiment [8] it was 111%; in experiment [9] it was 114%.
Take `COc1cc(-c2csc(NC(=O)Nc3ccc(Cl)cc3Cl)n2)cc(OC)c1OC`: the growth in [1] was 46.6%; in experiment [2], 15.8%; in experiment [3], 45%; in experiment [4], 54.7%; in experiment [5], 49.9%; in experiment [6], 33.6%. In addition, the growth is 19.2% in [7], 29.4% in experiment [8] and 34.9% in experiment [9].
Consider `CCN(CC)CCC(=O)c1cccc2ccccc12`, for which the growth in experiment [1] is 108%; in experiment [2], 89.6%; in [3] it was 98.6%; in experiment [4], 94.8%; in experiment [5] it was 102%; in [6] it was 109%. Besides, the growth is 101% in [7], 92.4% in [8] and 111% in [9].
With `N#CC1=C(N)n2nc(-c3ccncc3)nc2NC1c1cccc2ccccc12` (stereo unspecified), the growth in experiment [1] was 93.3%; in [2] it was 80.9%; in experiment [3], 82%; in [4], 77.6%; in experiment [5] it was 87.4%; in experiment [6], 94.5%. Besides, the growth in experiment [7] was 90.5%; in experiment [8] it was 88.2%; in [9], 90.1%.
On to `CCC(c1cccc(Br)c1)C(C(=O)O)c1ccc(OC)cc1` (stereo unspecified), for which the growth in [1] was 116%; in [2] it was 77.6%; in [3], 101%; in experiment [4], 111%; in [5], 118%; in experiment [6], 105%. Besides, the growth is 108% in experiment [7], 104% in experiment [8] and 86.5% in [9].
Turning to `O=[N+]([O-])c1cccc(-c2cc(-c3cc(Br)ccc3O)[nH]n2)c1`, the growth was 35.1% in experiment [1]; 12.4% in experiment [2]; 5.27% (active) in [3]; 27% in experiment [4]; 58.1% in experiment [5]; 23.6% in experiment [6]. The growth is 40.4% in experiment [7], 34% in experiment [8] and 35.6% in [9].
`CCN(Cc1ccc(CN(CC)C(=O)C(Br)Br)cc1)C(=O)C(Br)Br`: the growth in [1] was 14.1%; in experiment [2], 27.1%; in [3] it was 52.6%; in experiment [4] it was 28.2%; in experiment [5], 67.9%; in experiment [6], 51.6%. The growth in experiment [7] is 45.9%; in [8], 53.6%; in [9], 24.9%.
On to `COc1ccc(/C(=N/O)c2cc(F)c(F)c(OC)c2F)cc1O`, for which the growth in [1] was 16.9%; in experiment [2] it was 10.3%; in experiment [3], 60.7%; in experiment [4], 47.8%; in [5], 16.7%; in experiment [6] it was 48.1%. The values for the growth in [7], in experiment [8] and in [9] were 1.83% (active), -22.8% (active) and 15.4%, respectively.
Consider `CC(=O)N1Cc2ccccc2C(C)Cc2cc(Cl)ccc21` (stereo unspecified), for which the growth was 114% in [1]; 102% in experiment [2]; 103% in [3]; 102% in experiment [4]; 124% in experiment [5]; 104% in experiment [6]. The figures for the growth in experiment [7], in [8] and in [9] were 110%, 107% and 103%, respectively.
`CCSc1nnc(NC(=O)Cc2ccc(Cl)cc2)s1`: the growth was 105% in experiment [1]; 89.4% in [2]; 105% in [3]; 114% in [4]; 20.6% in experiment [5]; 110% in experiment [6]. Besides, the figures for the growth in experiment [7], in experiment [8] and in experiment [9] were 98.3%, 97.4% and 107%, respectively.
`Nc1nc(N)c2nc(CNc3ccc(C(=O)CC(CCC(=O)O)C(=O)O)cc3)cnc2n1` (stereo unspecified): the growth in experiment [1] is 28.9%; in [2], 58.3%; in experiment [3] it was 111%; in [4], 101%; in experiment [5] it was 19.3%; in experiment [6], 29.7%. Moreover, the growth in experiment [7] is 37.8%; in experiment [8], 20.5%; in experiment [9], 27.1%.
Consider `Cc1cnc(NC(=O)C(Cc2ccccc2)NC(=O)c2ccccc2)s1` (stereo unspecified), for which the growth in experiment [1] was 85.5%; in experiment [2] it was 29.7%; in [3] it was 54%; in experiment [4], 77.9%; in experiment [5] it was 50.2%; in [6], 96.9%. Besides, the results for the growth in experiment [7], in experiment [8] and in [9] were 65.9%, 87% and 52%, respectively.
Turning to `CCCC1OC(c2ccc(C(C)C)cc2)OCC1CC` (stereo unspecified), the growth in experiment [1] was 110%; in experiment [2], 102%; in [3] it was 106%; in [4], 107%; in experiment [5] it was 115%; in experiment [6] it was 103%. In addition, the growth is 104% in [7], 96.3% in experiment [8] and 101% in experiment [9].
As for `C=C1C(=O)O[C@H]2[C@H]1CC/C(COC(=O)NCc1ccc(OC)cc1)=C\CC[C@@]1(C)O[C@@H]21`, the growth in experiment [1] is 33.5%; in experiment [2], 14%; in experiment [3], 98.3%; in experiment [4], 60.9%; in experiment [5], 15%; in experiment [6] it was 55.5%. Moreover, the growth in experiment [7] is 96.2%; in experiment [8], 50.2%; in experiment [9], 32.9%.
As for `CCNc1nc(N2CC(=O)Nc3cc(OC)ccc32)c2ccccc2n1`, the growth in experiment [1] was -1.09% (active); in experiment [2] it was 6.9% (active); in [3], 51%; in [4], 12.7%; in [5], 33.7%; in [6], 14.8%. Besides, the growth was -5.23% (active) in experiment [7], -4.78% (active) in [8] and 7.3% (active) in experiment [9].
Take `O=C1CCC/C=C\C[C@H]2C=CC(=O)/C2=C/C[C@H](C/C=C\CC(F)(F)F)O1`: the growth is -3.69% (active) in [1]; 3.68% (active) in experiment [2]; -12% (active) in experiment [3]; 17.7% in experiment [4]; -85.4% (active) in experiment [5]; -1.48% (active) in experiment [6]. Moreover, the growth is -19.7% (active) in experiment [7], -40.1% (active) in experiment [8] and -15.2% (active) in experiment [9].
As to `O=C1OC(c2ccccc2)=N/C1=C\c1ccc([N+](=O)[O-])cc1`, the growth in [1] is 109%; in [2], 112%; in experiment [3], 89%; in [4] it was 94.1%; in [5], 101%; in [6] it was 101%. Moreover, the growth in [7] was 103%; in experiment [8], 99.2%; in experiment [9] it was 95.4%.
Turning to `Cc1ccnc2nc(C(=O)OCC(=O)Nc3ccc(-c4ccccc4)cc3)nn12`, the growth was 109% in experiment [1]; 61.8% in [2]; 115% in experiment [3]; 104% in [4]; 49.7% in [5]; 113% in [6]. The figures for the growth in experiment [7], in experiment [8] and in [9] were 92.7%, 95.6% and 99.9%, respectively.
Consider `O=C(NCCc1c[nH]c2ccccc12)C1Cc2ccccc2CN1C(=O)c1ccco1` (stereo unspecified), for which the growth in experiment [1] is 114%; in experiment [2], 71.5%; in experiment [3], 96.2%; in experiment [4] it was 96.2%; in [5], 154%; in experiment [6], 111%. The growth in experiment [7] is 113%; in experiment [8], 103%; in experiment [9], 107%.
Regarding `O=C(Nc1ccc(I)cc1)c1cc([N+](=O)[O-])ccc1O`, the growth in experiment [1] is 51.4%; in experiment [2], 18.7%; in [3], -2.87% (active); in experiment [4], 16.2%; in [5] it was 7.47% (active); in experiment [6], 39.4%. Further, the growth in experiment [7] is 33.7%; in [8], 20.4%; in [9], 31.3%.
As to `CC1CCc2c(sc(NC(=O)CSc3nnc4ccccn34)c2C(N)=O)C1` (stereo unspecified), the growth is 144% in experiment [1]; 117% in experiment [2]; 181% in experiment [3]; 102% in [4]; 1.36% (active) in [5]; 109% in [6]. The growth is 93.6% in experiment [7], 137% in [8] and 117% in experiment [9].
In the case of `CCCS(=O)(=O)c1nc(NC2CC2)cc(-c2ccc3c(ccn3C3CC(C)(C)NC(C)(C)C3)c2)n1`, the growth is 8.45% (active) in experiment [1]; -52.6% (active) in experiment [2]; -56.3% (active) in [3]; -78.8% (active) in experiment [4]; -87.3% (active) in experiment [5]; -48.7% (active) in experiment [6]. Further, the growth is -48.9% (active) in [7], -88.1% (active) in experiment [8] and -78.2% (active) in [9].
`c1ccc(CCn2nnc3c(Nc4ccc(N5CCOCC5)cc4)ncnc32)cc1`: the growth was 105% in experiment [1]; 27.1% in [2]; 69.2% in experiment [3]; 78.4% in experiment [4]; 107% in [6]; 94.1% in [7]. The growth in [8] is 82.2%; in experiment [10], 68.6%; in experiment [9] it was 44%.
`O=[N+]([O-])c1ccc(S(=O)(=O)N2CCN(c3ccnc4cc(Cl)ccc34)CC2)c([N+](=O)[O-])c1`: the growth in [1] was 92.3%; in [2] it was 18%; in [3] it was 76.2%; in experiment [4], 85.3%; in [5], 74%; in [6] it was 86%. Moreover, the results for the growth in [7], in experiment [8] and in experiment [9] were 100%, 93.5% and 92.2%, respectively.
